# Source: PubChem BioAssay (Tox21)
# The source made the active and inactive calls. Calls come from the whole dose curve; as a rule, active = well fitted inhibition curve with a large enough effect in the repeat runs (not every such curve was filed as active); inconclusive = weak or mixed curves; inactive = flat fitted curve, though single readings scatter.
# Target: Thyrotropin-releasing hormone receptor (Homo sapiens) (UniProt P34981)
# Assay: qHTS assay to identify small molecule antagonists of the thyrotropin-releasing hormone receptor (TRHR) signaling pathway (AID 1346877)
# Settings: TRHR-HEK293, TRH-induced calcium fluorescence, antagonist mode; series mostly up to 51.3 µM; activity, negative = inhibition: at the top concentration
# Source text: National Center for Advancing Translational Sciences [NCATS]
# NIH Chemical Genomics Center [NCGC]
# U.S. Environmental Protection Agency [EPA]
# National Institutes of Environmental Health Sciences [NIEHS]
# National Toxicology Program [NTP]
# U.S. Food and Drug Administration [FDA]
# Thyrotropin-releasing hormone (TRH) receptor (TRHR) is a G-protein-coupled receptor which binds the tripeptide thyrotropin releasing hormone. TRHR is found in the brain and, when bound by TRH, acts (through phospholipase C) to increase intracellular inositol trisphosphate. It plays a crucial role in the anterior pituitary where it controls the synthesis and secretion of thyroid stimulating hormone and prolactin. The TRHR-Hek293 assay is a cell-based assay, and it has the potential to screen G protein-coupled receptors. A compound/drug can either activate (agonist) or suppress (antagonist) GPCRs that can be monitored by levels of intracellular calcium. In this assay, the Tox21 10K compound library was screened to identify potential TRHR antagonists.
# Tox21 Assay Protocol Summary:
# The TRHR-Hek293 cells were dispensed at 1500cells/4uL/well in 1536-well black-clear bottom plates using a Multidrop dispenser. After the assay plates were incubated at a 37 C/5% CO2 incubator for 18 hours, 4 uL of Dye-Loading Solution was added to each well. The plates were incubated at 37 C for 2 hours. For agonist mode, 23 nL of compounds dissolved in DMSO, positive controls or DMSO only was transferred to the assay plate by a pin tool. The fluorescence intensity in the plates was measured using FDSS 7000EX kinetic plate reader for 3 min at 1 sec intervals. For antagonist mode, 23 nL of compounds dissolved in DMSO, positive controls or DMSO only was transferred to the assay plate by a pin tool. After 5 min incubation at room temperature, 1 uL of TRH was added on the top of the cell/compound mixtures to achieve a final agonist concentration of 1 nM. The fluorescence intensity in the plates was measured using FDSS 7000EX kinetic plate reader for 3 min at 1 sec intervals. Each test compound was measured at 15 concentrations and in triplicates.
# % is set by controls: 0 for no effect and ±100 for the full control effect.
# Thyrotropin-releasing hormone receptor (Homo sapiens), sequence (P34981 whole entry, looked up): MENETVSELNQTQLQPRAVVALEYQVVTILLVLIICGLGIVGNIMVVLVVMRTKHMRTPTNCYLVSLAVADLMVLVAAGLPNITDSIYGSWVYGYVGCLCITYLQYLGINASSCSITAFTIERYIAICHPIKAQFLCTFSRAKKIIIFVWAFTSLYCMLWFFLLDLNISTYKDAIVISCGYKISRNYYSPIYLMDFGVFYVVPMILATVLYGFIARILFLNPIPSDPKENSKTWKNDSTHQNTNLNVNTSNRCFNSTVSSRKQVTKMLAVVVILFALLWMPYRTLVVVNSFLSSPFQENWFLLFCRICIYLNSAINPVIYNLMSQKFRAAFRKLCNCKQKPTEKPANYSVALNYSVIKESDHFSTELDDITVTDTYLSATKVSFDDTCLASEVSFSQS
SMILES,Potency,"activity, negative = inhibition"
CN(C)c1ccc(N=O)cc1,inactive,
CCC1(CC)C(=O)NC(=O)NC1=O,,-2.6% [at 23.6 µM] (inactive)
C=CC(=O)NC(C)(C)CC(C)=O,,-2.74% (inactive)
NCCc1cc(O)c(O)cc1O,,-4.19% [at 23.6 µM] (inactive)
C=CCc1ccccc1O,,11.4% (inactive)
CCC1CCC(=O)O1 (stereo not given),,-0.102% (inactive)
CCCN(CCC)C(=O)Cc1c(-c2ccc(Cl)cc2)nc2ccc(Cl)cn12,,-13.5% [at 23.6 µM] (inactive)
CCC(C)(C)c1ccc(O)c(C(C)(C)CC)c1,inactive,
O=[N+]([O-])O[C@H]1CO[C@H]2[C@@H]1OC[C@H]2O[N+](=O)[O-],,0.182% [at 23.6 µM] (inactive)
CNC(=O)Oc1cccc(N=CN(C)C)c1,,0.191% (inactive)
Cc1nnc(-c2ccccc2)c(=O)n1N,,1.25% (inactive)
Cc1ccc(N)c(C)c1,inactive,
O=C(Cc1ccccc1)OCCc1ccccc1,,0.178% (inactive)
C[C@]12C=CC3=C4CCC(=O)C=C4CC[C@H]3[C@@H]1CC[C@@H]2O,inactive,
CCCCCCCCCCCC[N+](C)(C)CCOc1ccccc1,,17.8% [at 23.6 µM] (inactive)
c1ccc2sc(SNC3CCCCC3)nc2c1,inactive,
CCCBr,,5.49% (inactive)
O=C(O)C(F)(F)C(F)(F)C(F)(F)C(F)(F)C(F)(F)F,,12.4% (inactive)
Cc1ccccc1,,1.41% (inactive)
NP(N)(=O)NC(=O)c1ccc(F)cc1,,-7.84% [at 23.6 µM] (inactive)

SMILES,Potency,"activity, negative = inhibition"
CCCCC(CC)COC(=O)c1c(Br)c(Br)c(Br)c(Br)c1C(=O)OCC(CC)CCCC (stereo not given),,0.781% [at 23.6 µM] (inactive)
CCOC(=O)C1OC1(C)c1ccccc1 (stereo not given),inactive,
CC(C)c1ccc(NC(=O)N(C)C)cc1,,3.86% (inactive)
CCCCC#N,,16.2% (inactive)
Nc1cccc2ccccc12,inactive,
Clc1ccccc1,,15.9% (inactive)
CC(Oc1cccc(Cl)c1)C(=O)O (stereo not given),,-2.13% (inactive)
CCSCc1ccccc1OC(=O)NC,,2.63% (inactive)
CC[N+]1(C)CCCC(OC(=O)C(O)(c2ccccc2)c2ccccc2)C1 (stereo not given),,0.931% [at 23.6 µM] (inactive)
CC(Cl)C(=O)O (stereo not given),,0.0316% (inactive)
CN(C)C(=O)Nc1cccc(OC(=O)NC(C)(C)C)c1,,1.03% (inactive)
CCC[N+](CCC)(CCC)CCC,,3.38% (inactive)
O=C(NCNC(=O)NC1C(=O)NC(=O)N1CO)NC1C(=O)NC(=O)N1CO (stereo not given),,4.71% (inactive)
Nc1ccc2c(c1)Cc1ccccc1-2,,-0.398% (inactive)
C[C@H](N)[C@H](O)c1ccc(O)c(O)c1,,5.15% [at 23.6 µM] (inactive)
COc1ccccc1N1CCNCC1,,-3.34% [at 23.6 µM] (inactive)
N#CC(C#N)=C(C#N)C#N,,-0.0266% (inactive)
COC(=O)C1(O)c2ccccc2-c2ccccc21,,-2.56% (inactive)
CN1C[C@H](C(=O)N[C@]2(C)O[C@@]3(O)[C@@H]4CCCN4C(=O)[C@H](Cc4ccccc4)N3C2=O)C=C2c3cccc4[nH]cc(c34)C[C@H]21,inactive,
CCCN(CCC)c1c([N+](=O)[O-])cc(C(C)C)cc1[N+](=O)[O-],inactive,
